# In the library only some 21% were active in any assay of this set; here they are far more common.
# CHX counter – counter-screen hit for Shiga toxin inhibitors, cycloheximide; AID 2314; cell reporter, cycloheximide protein synthesis inhibition counterscreen; actives 12% (n = 300,000); max response, %; in the data active = max response mostly above about 13%, no sharp cut-off; inactive = mostly below about 14%; also: read at 38.3 µM for the half of the compounds with a filed dose; 0% is about no effect
# Shiga toxin inh – Shiga toxin inhibition. Vero cells, Shiga toxin protein synthesis inhibition reporter. inhibition, % at 38.7 µM. actives 9.2% (n = 290,000); in the data active = inhibition mostly above about 28%, no sharp cut-off; inactive = mostly below about 43%; also: 0% is about no effect
# Sm TGR block – inhibitors of Schistosoma mansoni thioredoxin glutathione reductase | Q962Y6 | purified TGR, DTNB reduction, TNB absorbance 405 nm | Potency, µM (doses to about 114 µM), for inactives: top-dose activity change, negative = inhibition, most hits filed as inhibitors | actives 3% (n = 360,000) | AID 485364; also: potency is read from the fitted curve at half-maximal effect; % is scaled to controls: 0 for no effect and ±100 for the full control effect; nearly all actives have a fitted effect of over 60% in size
#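 First, TGR (20 nM dispensed) and NADPH were mixed with compound. Second, a 15 min room-temperature incubation followed. Third, further NADPH and then DTNB were added to start the reaction. Finally, TNB absorbance was monitored kinetically.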
# Pf growth 96h – P. falciparum growth inhibition at 96 hours. P. falciparum luciferase reporter growth, 96 h. Potency, µM (top dose mostly 28.7 µM), without a hit: top-dose activity change, negative = inhibition, hits mostly inhibitors. actives 6.9% (n = 320,000). AID 504834; also: potency is read from the fitted curve at half-maximal effect; % is scaled to controls: 0 for no effect and ±100 for the full control effect
#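 Plates of compound plus infected erythrocytes (2% hematocrit, 0.05% parasitemia final) incubate 96 hours, 37 C, 5% CO2. Detection reagent added; reduced luminescence from the parasites' luciferase reporter flags inhibition.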
# Pf growth 48h – inhibits P. falciparum growth in the first generation, 48 h | P. falciparum luciferase growth in erythrocytes, 48 h | actives 5.9% (n = 310,000) | Potency, µM (doses to about 28.7 µM), for inactives: top-dose activity change, negative = inhibition, hits mostly inhibitors | AID 504832; also: potency is read from the fitted curve at half-maximal effect; % is scaled to controls: 0 for no effect and ±100 for the full control effect
#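 Luciferase-expressing P. falciparum in infected erythrocytes (2% hematocrit, 0.1% parasitemia final) in RPMI 1640/0.5% Albumax were exposed to compound for 48 hours at 37 C, 5% CO2; growth read as luminescence.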
# NS1 inh – influenza NS1 inhibition | Potency, µM (highest dose often 46.1 µM), inactives show at the highest dose activity, positive = more growth | actives 0.4% (n = 270,000) | AID 2326; calls by dose curve; also: potency is read from the fitted curve at half-maximal effect; actives are rising curves; nearly all actives have a fitted effect of over 50% in size
#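 S. cerevisiae expressing influenza A NS1, grown in glucose, washed, then diluted 1:100 into pH 6.0 -URA galactose medium with 23 nl compound. Growth recovery read as OD600; NS1-free strain serves as control.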
# An asterisk follows results filed as active; i = inactive; u = inconclusive; x = not tested or not shown. Unless noted, calls follow the shape of the dose curve; as a rule, active = well fitted curve in the direction sought with a large enough effect; inconclusive = small, poorly fitted or top-dose-only effect, or another doubt; inactive = no such curve, though single readings can be large; an effect the other way counts as inactive or inconclusive.
SMILES,CHX counter,Shiga toxin inh,Sm TGR block,Pf growth 96h,Pf growth 48h,NS1 inh
COc1cc(-c2csc(NC3CCCCC3)n2)cc(OC)c1OC,2.2,22.7,-11.8%,u,11.7µM*,29.8%
Fc1ccc(Nc2nc3ccccc3c3nncn23)c(Cl)c1,x,x,4.2%,x,x,x
CCOc1ccc(N(CC(=O)NCC2CCCO2)C(=O)CCC(=O)Nc2nccs2)cc1 (centres undefined),-2.8,-18.8,1.5%,49.7%,4.6%,1.2%
O=C(COC(=O)c1ccc(-c2ccc([N+](=O)[O-])cc2)o1)NC(=O)NC1CCCCC1,1.4,2.1,39.8µM*,-22.1%,17.0%,4.6%
COc1cccc(N/N=C(\C#N)S(=O)(=O)C(C)(C)C)c1,8.0,-3.8,1.5%,25.1%,3.5%,x
CCCN1C(=O)c2ccc(C(=O)NCc3ccco3)cc2C1=O,0.3,-9.4,31.6µM*,-20.0%,15.8%,-9.3%
O=C(OCc1ccccc1F)c1ccc(-c2nnn(Cc3ccccc3)n2)cc1,x,x,-9.8%,x,x,x
CC(=O)Cc1nsc(Nc2ccc3c(c2)OCCO3)n1,82.2*,96.3*,-2.5%,u,-14.8%,u
CC(=O)N1CCc2c(sc(NC(=O)C3COc4ccccc4O3)c2C(N)=O)C1 (centres undefined),31.4*,22.6,-35.2%,11.7µM*,1.7%,-3.0%
CCOC(=O)N1CCN(c2ccc(C(=O)c3ccccc3)cc2F)CC1,28.6*,77.2*,19.8%,59.0%,33.2%,-16.9%
Cc1nc([N+](=O)[O-])c(Sc2nc3ccccc3[nH]2)n1Cc1ccccc1,-4.4,-12.1,20µM*,4.15µM*,u,-2.8%
CCOC(=O)C1CCN(C(=O)C2CCN(S(=O)(=O)c3cc(Cl)ccc3OCC)CC2)CC1,-1.9,-8.2,-26.9%,-0.1%,0.5%,-13.7%
COc1cccc(NC(=O)COc2cc(O)c3c(c2)OC(C)(C)CC3=O)c1,23.9*,24.6,2.7%,-14.1%,42.1%,-42.2%
Cc1ccc(NC(=O)CN(Cc2ccccc2)S(=O)(=O)c2ccc3nc(C)sc3c2)c(C)c1,x,x,-0.1%,x,x,x
Cc1c(O)ccc(C(=O)COc2ccc(F)cc2)c1O,37.7*,i,4.3%,u,-61.8%,-34.4%
CN(C)C1(CNC(=O)C2CCN(S(=O)(=O)c3cc(Cl)ccc3Cl)CC2)CCCCC1,-5.0,-18.3,25.1µM*,-48.3%,5.6%,7.7%
O=S(=O)(NCc1ccccc1Br)c1cccs1,11.1*,-5.5,-19.3%,u,26.6%,-10.8%
Cc1cccc(-c2cc3nc(-c4ccccc4)cc(N4CCC5(CC4)OCCO5)n3n2)c1,-1.3,10.2,4.7%,-25.5%,u,5.6%
Cc1cc(C(=O)CSC(C)c2nc3ccccc3c(=O)[nH]2)c(C)n1C (centres undefined),3.6,-2.9,-20.8%,x,-6.8%,-1.6%
Cc1ccccc1N(C(=O)c1cccs1)c1nc2ccccc2s1,2.8,16.2,-1.9%,u,x,-2.3%
CCCCCCC(=O)Nc1nc(C)c(-c2csc(Nc3cc(OC)ccc3OC)n2)s1,-2.8,18.5,5.3%,7.38µM*,7.38µM*,12.6%
CC(=O)c1c(C)oc2c1cc(NS(=O)(=O)c1ccc(C(=O)O)cc1)c1ccccc12,-4.5,-11.4,-26.7%,u,26.6%,13.0%
COC(=O)[C@]1(Cc2ccccc2)N[C@H](c2ccc(-c3ccc(OC)cc3)cc2)[C@@H]2C(=O)N(C)C(=O)[C@@H]21,x,x,-16.2%,u,u,x
C/C=C/C=C/C(=O)OC(C)C(=O)Nc1cc([N+](=O)[O-])ccc1OC (centres undefined),-3.2,17.6,22.4µM*,23.2%,4.5%,x
NC(=O)CSc1nnnn1-c1cccc(O)c1,x,x,3.0%,x,x,x
SMILES,CHX counter,Shiga toxin inh,Sm TGR block,Pf growth 96h,Pf growth 48h,NS1 inh
Brc1ccccc1OCCCN1CCCCCC1,3.5,15.2,-2.3%,-0.9%,-23.3%,-0.7%
O=C(CSc1nnc(-c2ccncc2)o1)Nc1ccccc1Cl,9.7,4.0,-9.0%,30.7%,125.9%,-7.0%
Cc1occc1-c1nnc(SCC(=O)c2ccccc2)n1CC1CCCO1 (centres undefined),20.1*,31.4,28.2µM*,-16.1%,u,u
Cc1ccc(CS(=O)(=O)Cc2ccc(C(=O)NC3CCCCCC3)o2)cc1,1.7,-2.3,u,-6.1%,u,0.3%
COc1cccc(C2=CC(c3ccccc3)n3nnnc3N2)c1 (centres undefined),0.6,2.7,-3.2%,13.3%,51.2%,-13.8%
Cc1ccc(C(O)(CNCc2ccccc2)c2ccccc2)cc1 (centres undefined),4.1,-1.2,12.1%,u,u,-1.9%
CCOC(=O)C1CCCN(C(=O)CN2CCN(Cc3ccc(Cl)cc3)C2=O)C1 (centres undefined),-2.9,-2.6,4.1%,1.65µM*,-5.5%,-13.9%
Cc1cc(C)n2nc(-c3cccc(Br)c3)cc2n1,31.8*,x,0.2%,u,147.4%,-21.1%
CC(=O)Nc1ccc(C(=O)Cn2nnc3ccccc3c2=O)cc1,13.4*,49.6*,-22.6%,4.0%,54.7%,-1.4%
CC1CCC2(CC1)NC(=O)N(NC(=O)c1cc3ccccc3o1)C2=O (centres undefined),x,x,6.2%,-4.6%,12.2%,x
CCCCNC(=O)C1c2cc(OC)c(OC)cc2C(=O)N(C)C1c1cccs1 (centres undefined),-1.2,-2.3,9.0%,2.08µM*,-5.9%,x
COC(=O)C1=C(C)NC(=O)CC1c1cccc(Cl)c1Cl (centres undefined),-6.3,-8.5,-3.6%,u,5.22µM*,-23.3%
COc1ccc(C2NC(=S)N(c3ccccc3)C(C)=C2C(=O)Nc2ccccc2)cc1 (centres undefined),9.4,18.8,6.5%,u,x,u
Brc1ccc(OCc2nc(-c3ccccn3)n[nH]2)cc1,28.8*,34.1,15.0%,-57.7%,x,-200.4%
O=C(O)CCN1C(=O)/C(=C\c2cccc(OCc3ccccc3)c2)SC1=S,2.7,-9.1,75.4%,31.7%,-9.8%,0.7%
CC1CCN(C(=O)c2[nH]cnc2C(=O)Nc2nccs2)CC1,x,x,28.2µM*,31.2%,18.0%,x
CC12CC(NC(=O)N1c1cccc(C(=O)NCc3ccccn3)c1)c1ccccc1O2 (centres undefined),1.0,-2.6,1.0%,u,-3.8%,-4.3%
COc1cccc(C(c2c(O)nc(SC)n(C)c2=O)c2c(O)nc(SC)n(C)c2=O)c1,-3.1,-5.1,7.08µM*,69.9%,u,3.3%
FC(F)(F)c1cc(-c2ccc(Cl)cc2)nc2ncnn12,-1.6,-3.3,-33.3%,u,x,-15.3%
O=C(NC(=S)Nc1cccc(F)c1)c1cccc([N+](=O)[O-])c1,19.7*,67.0*,20µM*,38.2%,-32.4%,-3.6%
Cc1c(C(=O)Nc2ccccc2)sc2nc(-c3cc4cc(Cl)ccc4oc3=O)[nH]c(=O)c12,x,x,-9.6%,x,x,x
O=c1[nH]c2ccccc2n1CCCN1CCC(n2c(=O)[nH]c3cc(Cl)ccc32)CC1,4.0,13.0,11.9%,4.78µM*,10.7µM*,-0.2%
CS(=O)(=O)N(CC(=O)Nc1cccc(Br)c1)Cc1ccccc1,-1.8,-3.6,-5.1%,73.8%,22.7%,-4.7%

# Screening data from PubChem BioAssay.
